# Measured values reported in the supplement of paper PMC6555819.
# How the values were obtained:
# Test in all cases: PBM binding z-score (relative to random genomic background probes); higher = stronger binding; sequences stand for … in GC…GCGATTGACAGCGTAGAATGAAGG
# [1] = tested on: PPARg:RXRa DBDmut IVT, anti-RXR (DBD mutation: RXRa K156A/R161A, NR concentration 270 nM, RXRa partner concentration 90 nM)
# Summary of the method: (§1)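 Ligand-free nuclear receptor dimers were applied to custom Agilent 4×180K protein-binding microarrays whose double-stranded probes carried direct-repeat seeds, single-nucleotide variants, half-site ablations and random human genomic background sequences in 34-nt variable regions. Incubation lasted 1 h. Binding z-scores were computed against the random background probes from regression-normalized fluorescence.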
# [2] = tested on: PPARg:RXRa IVT, anti-PPARg (NR concentration 270 nM, RXRa partner concentration 90 nM)
# Summary of the method: as §1
# [3] = tested on: PPARg DBDmut:RXRa IVT, anti-PPARg (DBD mutation: PPARg1 K132A/R137A, NR concentration 270 nM, RXRa partner concentration 90 nM)
# Summary of the method: as §1
# [4] = tested on: PPARg DBDmut IVT, anti-PPARg (DBD mutation: PPARg1 K132A/R137A, NR concentration 270 nM)
# Summary of the method: as §1
# [5] = tested on: PPARg homodimer (NR concentration 180 nM)
# Summary of the method: as §1
# [6] = tested on: PXR:RXRa (NR concentration 270 nM, RXRa partner concentration 90 nM)
# Summary of the method: as §1
# [7] = tested on: PXR homodimer (NR concentration 270 nM)
# Summary of the method: as §1
# [8] = tested on: RARa:RXR (NR concentration 270 nM, RXRa partner concentration 90 nM)
# Summary of the method: as §1
# [9] = tested on: RARa homodimer (NR concentration 270 nM)
# Summary of the method: as §1
# [10] = tested on: RARb:RXRa (NR concentration 270 nM, RXRa partner concentration 90 nM)
# Summary of the method: as §1
Sequence,PBM binding z-score [1],PBM binding z-score [2],PBM binding z-score [3],PBM binding z-score [4],PBM binding z-score [5],PBM binding z-score [6],PBM binding z-score [7],PBM binding z-score [8],PBM binding z-score [9],PBM binding z-score [10]
TCTTGTATATCAACAGGAGGTTAAGAAAGATCGA,1.71,0.652,1.56,1.04,0.679,1.2,0.265,1.32,0.86,0.806
AATACACGGTCATCGTAGGCCAGAGTACGCACAG,0.462,1.62,0.948,0.51,0.841,0.356,0.177,0.83,0.727,2.83
ATCGAAAGGACGAAGGTGAGTATACCCACCCGAA,-0.74,0.283,-0.404,-0.244,0.0409,0.00854,-0.3,-0.0536,0.0942,1.17
CCTTACTGGTCAAGGTTATAGCACGGGTGGTACG,0.149,0.857,0.06,0.0641,1.25,1.12,0.519,1.01,0.942,2.02
TCGAGTAGGTTAGCCGGGGCATTCAGCCAACATA,1.95,1.45,-0.971,-1.01,-0.00962,0.241,-0.374,0.484,-0.48,0.608
CCTTACGTGTCACGAGGTTATAGCACGACGAGCG,2.43,2.16,0.0495,0.563,1.81,1.5,0.447,1.97,0.817,1.78
CGAACTAGGTCAATGACAGTGAATCTCCGCACGC,7.95,7.88,1.44,0.0144,1.11,1.01,0.0387,1.71,0.201,3.68
TCTATTAGTTGATTAGGGGAACCGAAACAGCGGA,2.55,0.819,0.627,1.48,1.45,0.576,0.595,0.544,2.06,0.416
ATACCAAGGTGATCGTGAGGTCGTTCATACTAAC,0.587,1.54,0.827,0.877,1.15,3.23,2.03,2.01,0.612,1.5
GCTAGTTGGTCAGTAAAAGGTCACGCACCGGTCG,1.6,2.94,1.14,0.145,5.9,5.48,1.28,6.73,4.45,4.47
TCATGTAGGTAAATGCTAGGTGAAAGTCCGATCT,4.15,3.44,0.811,1.12,0.796,0.502,0.512,0.568,1.39,0.378
AGAATGAGGTTATACGTAGATCACGGAAGAAAGT,4.13,2.15,1.62,1.21,0.376,1.19,0.48,1.72,0.335,1.53
CTCGAAAGGTCGTGCTGAGGTGAGTATACCAAAC,0.827,1.96,0.22,0.0024,1.84,3.61,0.222,4.16,-0.373,3.93
GCGACTGGGGCAAAGCAAGTTACCATAAGGTTGG,4.67,3.4,-0.185,-1.06,0.355,-0.0344,-0.458,0.375,-0.721,0.659
CGACCAAGGTGAACAAGGTCGTTGATTACTATTC,1.95,2.6,-0.104,-0.33,0.615,2.45,1.03,1.99,0.125,2.22
TCTTGTAGATCAATAGAGGATAAGAAAGTGCGCT,1.63,0.366,0.6,1.05,0.615,0.475,0.185,0.654,0.232,0.029
TCGAGTAGGTTACCAATGGGGGATTCAGCTTTCT,3.04,3.87,3.52,5.09,0.376,1.15,-0.444,1.17,-0.393,1.06
GCTGTTAGTTGAAAGGGCAACCGAATGATTCTCG,0.247,0.541,0.463,0.0066,1.39,0.665,0.0448,1.48,0.147,2.08
ACAGACAGGTGAGTGAAGGTAACTCCGCTGGACG,0.529,0.681,-0.384,-0.279,-0.155,-0.132,-0.203,0.0904,-0.274,0.621
